# Assay outcomes: PubChem BioAssay, several laboratories
# A selection: hits, their analogues and other compounds. The true share with any hit is near 1%.
# PriA SSB inh: inhibitors of Klebsiella pneumoniae PriA binding to SSB C-terminal tail | AlphaScreen SSBct-PriA binding, biotinylated peptide | inhibition, % at 33 µM | actives 0.6% (n = 430,000); in the data active = inhibition mostly above about 37%, no sharp cut-off; inactive = mostly below about 20%;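 note: plate controls were negative control peptide for no effect and reference peptide for full effect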
# ugtP null kill: growth inhibition of S. aureus ugtP deletion strain | S. aureus RN4220 ugtP deletion, OD600 growth, 16 h | growth inhibition, % (no concentration beside the values) | actives 0.54% (n = 330,000) | AID 1259309; in the data active = growth inhibition above about 68%;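 note: plate controls were untreated wells for no effect and antibiotic for full effect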
# Sa RN4220 lethal: kills Staphylococcus aureus RN4220; S. aureus RN4220 growth, OD600, 16 h; actives 0.33% (n = 330,000); inhibition, % (test concentration not listed); in the data active = inhibition above about 85%;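 note: plate controls were untreated cells for no effect and reference antibiotic for full effect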
# Active calls of the source: *; . = no result given; + = active, no number; ! = not confirmed by another sample.
SMILES,PriA SSB inh,ugtP null kill,Sa RN4220 lethal
CCS(=O)(=O)N1CCCc2cc(NC(=O)c3ccccc3Cl)ccc21,-11,.,.
CCCCCCCSc1cc(OC)c(CCN(C)C)cc1OC,49*,-21,0
Cc1cc(C)c(S(=O)(=O)NCc2ccc(C(=O)c3ccccc3)s2)cc1C,-1,.,.
O=C(CNc1cccc2ccccc12)NN=Cc1ccc([N+](=O)[O-])o1,15,100*,99*
CSc1cccc(C(=O)Nc2nnc(C3CCCCC3)o2)c1,-15,.,.
CCOC(=O)c1sc(NC(=O)c2cccnc2)c(C#N)c1C,4,85*,74
COc1ccc(-c2cnc(SCC(=O)Nc3nc(C)cs3)n2Cc2ccco2)cc1,30*,.,.
COc1ccc(Nc2nc(Nc3ccc(F)cc3)nc(N3CCOCC3)n2)cc1OC,37*,.,.
CN(C)S(=O)(=O)c1ccc(C(=O)NCC(=O)N/N=C\c2c[nH]c3ccccc23)cc1,-2,.,.
N#Cc1cccnc1N1CCC(CNC(=O)C(=O)NCC2CCCO2)CC1 (stereo not drawn),1,.,.
CCC(C)NC(=O)c1ccc([N+](=O)[O-])c(Cl)c1 (stereo not drawn),0,15,6
O=c1[nH]c(=O)n(Cc2ccccc2Cl)c(O)c1C=C1C=CC=N1,-6,.,.
CCOC(=O)c1c(NS(=O)(=O)c2ccccc2)n(CCc2ccccc2)c2nc3ccccc3nc12,44,.,.
COCCn1c(=NC(=O)c2cc(OC)cc(OC)c2)sc2cc(NC(C)=O)ccc21,-14,.,.
O=C(c1ccccc1Br)N1CCC[C@H](c2nnc(C(F)(F)F)o2)C1,-11,.,.
O=C(Cn1ncccc1=O)N1C2CCC1CC(S(=O)(=O)c1ccccc1)C2 (stereo not drawn),88*,.,.
Cc1ccc(C)c(N2CCN(S(=O)(=O)c3ccc4c(c3)NC(=O)CC(=O)N4)CC2)c1,8,90*,23
O=C(Cn1c(-c2cccnc2)nc2ccccc21)Nc1ccc(OC(F)(F)F)cc1,-26,.,.
CC(C)N1CCc2c(sc(NC(=O)c3ccc4ccccc4c3)c2C(N)=O)C1,-22,10,-9
Cc1ccc(-c2nc(C#N)c(N3CCCCC3)o2)cc1,87*!,3,2
N#Cc1nc(-c2ccccc2)oc1N1CCCCC1,3,-14,2
O=C(Nc1nnc(C2=COCCO2)o1)c1ccc(F)cc1,4,-5,16
CC(C)(C)OC(=O)N1CCC(c2cc(-c3cccs3)n[nH]2)CC1,-4,3,-7
Cc1c(NC(=O)c2ccccc2)cccc1[N+](=O)[O-],-13,4,1
COc1ccc(-c2cc(=O)n(-c3nc4ccccc4[nH]3)[nH]2)cc1,40*,-14,42
SMILES,PriA SSB inh,ugtP null kill,Sa RN4220 lethal
COc1cc(=O)n(C)cc1C(=O)N1CCc2c(cnc3cc(C)nn23)C1,3,.,.
CC(C)c1ccc(CC(=O)Nc2nc3c(s2)COc2ccccc2-3)cc1,14,.,.
COc1cc(/C=N/NC(=O)CSc2cccc3cccnc23)cc(OC)c1OC,+,.,.
O=C(Cn1ccn(-c2cccc(Cl)c2)c(=O)c1=O)N1CCCc2ccccc21,-7,.,.
NC(=O)c1ccsc1NC(=O)COC(=O)c1ccc([N+](=O)[O-])o1,-11,24,4
O=S(=O)(Nc1ccc2cn[nH]c2c1)c1ccc(Br)cc1,0,.,.
CCOc1cn(C)c(C(=O)Nc2nc(C)cs2)cc1=O,-4,.,.
O=C(C1CC2C=CC1C2)N1CCC(n2ccnn2)CC1 (stereo not drawn),-10,.,.
Cc1ccc(C)c(N=Nc2nc3ccccc3n2C)c1,5,-19,8
O=C(Cc1ccc([N+](=O)[O-])cc1)N1CCCCCC1,-17,12,10
O=C(CSc1nnc(-c2cccnc2)o1)Nc1ccc(OC(F)F)cc1,-1,.,.
Cc1ccc(C(=O)NCCn2cc(SCC(=O)N3CCOCC3)c3ccccc32)cc1,-4,-4,-8
CCCN1CCCc2cc(CCNS(=O)(=O)c3cc(OC)ccc3OC)ccc21,43*,.,.
NNc1nccc(Nc2ccccc2C(=O)O)n1,59*,-3,1
CCOC(=O)c1csc(NC(=O)C2CCN(c3ccc(-c4ccc(Cl)cc4)nn3)CC2)n1,-13,.,.
COc1ccc(F)cc1S(=O)(=O)N1CCN(Cc2nc3ccccc3n2Cc2ccccc2)CC1,13,.,.
COc1cc(NCCC(=O)c2cccs2)c(OC)cc1Cl,39*,2,7
COc1ccc(-c2cc3c(SCC(=O)Nc4ccc(C)c(F)c4)nccn3n2)cc1,-3,.,.
COc1cccc2c1C(=O)c1c(O)c3c(c(O)c1C2=O)C[C@@](O)(C(=O)CO)C[C@@H]3O[C@H]1C[C@H](N)[C@@H](O)[C@H](C)O1,46*,.,.
O=[N+]([O-])c1ccc(-c2cnc(SC(c3ccccc3)c3ccccc3)[nH]2)cc1,32,24,49
CCCCc1cc(=O)oc2cc(C)cc(OCC(=O)N3C[C@H]4C[C@H](C3)c3cccc(=O)n3C4)c12,4,.,.
O=C(CN(CCc1ccccc1)Cc1ccccc1)Oc1ccccc1P(=O)(O)O,92*,6,0
CC1CCN(CC(=O)n2c3c(c4ccccc42)CCCC3)CC1,-5,7,4
